# eLon inh: inhibitors of E. coli Lon protease. P0A9M0. purified E. coli Lon protease, fluorescence polarization. inhibition, % at 7.94 µM. 0.42% of 360,000 active. AID 602123; in the data active means inhibition above about 13%, passing the limit was not always enough
# Keap1-Nrf2 PPI: disrupts human Keap1 binding to Nrf2 peptide | Q14145 | Keap1 Kelch-Nrf2 peptide fluorescence polarization, 1536-well | inhibition, % at 9.4 µM | 0.15% of 340,000 active | AID 504523; in the data active means inhibition above about 12%;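 further: human Keap1 Kelch domain with fluorescein labeled Nrf2 9mer peptide probe; higher means more block of Keap1 binding to Nrf2 peptide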
# C-LANA FP: KSHV C-LANA DNA binding inhibition; MBP-C-LANA/FAM-LBS DNA binding, fluorescence polarization; inhibition, % at 9 µM; 0.078% of 340,000 active; AID 504423;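 active means highest replicate inhibition at or above 60% at 9 µM, even if other replicates fall short; inactive means all replicates below 60% inhibition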
# GLD-1 TGE inh: GLD-1-TGE RNA interaction inhibition (C. elegans); Q17339; purified GLD-1 + fluorescein TGE RNA, fluorescence polarization; inhibition, % at 5.96 µM; 0.44% of 320,000 active;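 active means percent inhibition above a per-plate cutoff, the plate mean of test compounds plus 3 SD, cut at about 30% in these data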
# LANA-H2A inh: blocks KSHV LANA binding to histone H2A/H2B. AID 2629. Q9QR71. 0.6% of 320,000 active. inhibition, % (concentration not given with the values). cell-free LANA-H2A/H2B peptide, fluorescence polarization; in the data active means inhibition mostly above about 10%, no sharp cut-off; inactive means mostly below about 6.7%
# Target sequence (Q9QR71 whole entry, looked up): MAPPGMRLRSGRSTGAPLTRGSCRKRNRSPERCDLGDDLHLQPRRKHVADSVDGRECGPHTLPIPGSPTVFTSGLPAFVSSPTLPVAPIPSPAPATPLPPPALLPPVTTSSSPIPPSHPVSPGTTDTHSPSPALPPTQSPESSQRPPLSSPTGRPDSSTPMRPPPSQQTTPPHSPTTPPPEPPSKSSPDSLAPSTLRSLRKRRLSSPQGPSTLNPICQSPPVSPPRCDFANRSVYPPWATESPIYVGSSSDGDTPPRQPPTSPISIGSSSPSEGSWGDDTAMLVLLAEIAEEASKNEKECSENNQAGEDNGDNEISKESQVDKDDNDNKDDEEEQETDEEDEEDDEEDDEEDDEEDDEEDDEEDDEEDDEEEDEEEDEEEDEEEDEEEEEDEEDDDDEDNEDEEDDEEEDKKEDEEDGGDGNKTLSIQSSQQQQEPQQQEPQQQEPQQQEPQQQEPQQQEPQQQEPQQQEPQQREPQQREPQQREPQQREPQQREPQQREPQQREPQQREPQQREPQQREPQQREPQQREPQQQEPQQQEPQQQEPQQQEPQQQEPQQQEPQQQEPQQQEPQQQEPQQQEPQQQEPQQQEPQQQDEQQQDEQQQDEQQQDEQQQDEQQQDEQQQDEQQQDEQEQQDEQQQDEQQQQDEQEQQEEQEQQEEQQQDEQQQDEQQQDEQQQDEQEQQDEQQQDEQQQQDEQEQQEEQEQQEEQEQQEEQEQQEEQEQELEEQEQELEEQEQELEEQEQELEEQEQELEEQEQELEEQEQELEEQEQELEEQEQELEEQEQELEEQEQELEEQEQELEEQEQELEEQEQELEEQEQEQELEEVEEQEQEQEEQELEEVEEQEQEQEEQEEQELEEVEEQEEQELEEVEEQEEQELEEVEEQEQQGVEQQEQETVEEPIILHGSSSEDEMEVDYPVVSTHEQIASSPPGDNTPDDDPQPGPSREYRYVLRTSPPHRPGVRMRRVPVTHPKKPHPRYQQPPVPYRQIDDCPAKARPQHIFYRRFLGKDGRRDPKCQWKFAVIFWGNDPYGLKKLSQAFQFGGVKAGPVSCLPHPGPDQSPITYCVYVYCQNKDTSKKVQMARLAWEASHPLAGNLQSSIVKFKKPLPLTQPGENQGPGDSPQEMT
# EBV gp42 block: EBV gp42 inhibition | Q1HVG2 | Fluorescence polarization binding assay, mP read-out | inhibition, % (tested at 21.74 µM) | 0.42% of 220,000 active | AID 1085; in the data active means inhibition above about 50%
# Numbers stand for hits; – = inactive; · = no result shown; + = active, no number. In the library only some 1.5% were active in any assay of this set; here they are far more common.
SMILES,eLon inh,Keap1-Nrf2 PPI,C-LANA FP,GLD-1 TGE inh,LANA-H2A inh,EBV gp42 block
Cc1ccc2oc(=O)c(/C=C(\O)c3cccs3)nc2c1,–,–,–,–,–,–
Cc1ccc2cc3c(N)c4c(C)ccc(C)c4nc3nc2c1,–,–,–,·,·,148
CN(CCc1ccccc1)c1cc2c(c3c1ccn3C)C1CCC2C1 (stereo unspecified),–,·,·,·,·,·
O=S(=O)(NC1CCCCC1Sc1ncccn1)c1ccccc1 (stereo unspecified),–,–,–,–,13,–
O=C(COC(=O)COc1ccccc1)NCc1ccco1,–,–,–,–,18,·
CCS(=O)(=O)c1ccc2oc(SCC(=O)c3c(N)n(C4CC4)c(=O)[nH]c3=O)nc2c1,–,–,–,–,47,·
COCC(C)NC(=O)c1ccc(CN2CCc3ccccc3C2)cc1 (stereo unspecified),–,–,–,–,31,–
COCCNC(=S)NNC(=O)c1ccco1,–,–,–,–,61.0,–
Cc1ccc(N2C(=O)[C@@H]3[C@H](C2=O)C2CCCN2[C@@H]3C(=O)c2ccccc2)cc1 (stereo partly specified),–,–,–,48,–,–
COCCNC(=O)C1CCCN(Cc2ccccc2-c2ccccc2)CC1 (stereo unspecified),–,·,·,·,·,·
O=C(CCS(=O)(=O)c1ccccc1)NCc1ccccc1,–,–,–,–,37,·
O=C(c1ccccc1)c1ccc2c(c1)OCCOCCOCCOCCO2,–,–,–,–,–,–
CCSc1nnc(-c2ccncc2)o1,–,–,–,–,–,–
Cc1cccc(-n2nc3c(c2NC(=O)c2c(F)cccc2F)CS(=O)(=O)C3)c1C,–,–,–,–,–,·
COc1ccc(C(O)c2nc(-c3ccncc3)cs2)cc1 (stereo unspecified),–,·,·,·,·,·
O=C(CSc1nnc(-c2cccnc2)n1-c1ccccc1)Nc1ccccc1,–,–,–,–,15,–
Cc1ccc(NC(=O)Nc2nnc([C@H]3C[C@H](O)[C@@H](CO)O3)s2)cc1,–,·,·,·,·,·
Cc1ccc2c(c1)[C@H]1[C@H](CO2)[C@H](c2ccccc2)[C@]2(C)C(=O)N(Cc3ccc(F)cc3)CC(=O)N12,–,–,–,52,–,·
Cc1[nH]n(-c2ccccc2)c(=O)c1C=Nc1ccc2[nH]c(=O)[nH]c2c1,–,–,–,–,–,–
CSc1ccc(C=NNc2ccc(S(=O)(=O)Nc3ccccc3C(=O)O)cc2[N+](=O)[O-])cc1,–,–,–,–,–,·
O=C1/C(=C/c2ccco2)CCc2ccccc21,–,–,–,–,–,–
CCOc1ccc2c(c1)/C(=N/N1C(=O)c3ccccc3C1=O)C(=O)N2,–,–,–,–,–,–
CCNc1c2c3c(cccc3n(C)c1=O)C(=O)c1ccccc1-2,·,·,·,164,44,–
COC(=O)CC1C(=O)NCCN1C(=S)NC(=O)c1sc2ccccc2c1Cl (stereo unspecified),–,–,–,–,–,–
COc1ccc(Cl)cc1NC(=O)c1cc(-c2cc(C)ccc2O)n[nH]1,–,–,–,–,–,–
SMILES,eLon inh,Keap1-Nrf2 PPI,C-LANA FP,GLD-1 TGE inh,LANA-H2A inh,EBV gp42 block
CCC(=O)Nc1ccc(S(=O)(=O)NC[C@H]2O[C@@H](n3cnc4c(=O)[nH]c(N)nc43)[C@H](O)[C@@H]2O)cc1,–,·,·,·,·,·
COCCCNC(=O)CNC(=S)N(Cc1ccc(F)cc1)C1CCCCC1,–,–,–,–,29.8,–
Cc1cccc(NC(=O)CSc2ccc3nnc(-c4cccnc4)n3n2)c1,–,–,–,–,13,·
CCn1c(/C=C/c2cc(Br)ccc2O)nc2ccccc2c1=O,–,–,–,–,–,·
COc1ccc2c(c1)C=C(C(=O)OCc1cccnc1)CO2,–,–,–,–,–,–
O=C(Nc1ccc2c(c1)OCO2)C1Cc2c(-c3ccc4c(c3)OCO4)ccnc2O1 (stereo unspecified),–,·,·,·,·,·
CCC(=O)OC1(C)C(=O)C=C2C=C(CCCC(=O)OC)OC=C2C1=O (stereo unspecified),–,–,–,46,–,·
O=C(c1ccccn1)N(Cc1ccco1)C1(C(=O)NC2CCCCC2)CCCCC1,–,–,–,–,–,–
CN(N=Nc1cccc([N+](=O)[O-])c1)c1ccccc1,–,–,–,–,–,·
COCOc1cccc(CN2CCC2(C)C(=O)Nc2ccc3c(c2)OCO3)c1 (stereo unspecified),–,·,·,·,·,·
COC(=O)c1sccc1-n1cc2c(c1-c1ccccc1)c(=O)n(C)c(=O)n2C,–,·,·,·,·,·
Nc1c(C(=O)O)ccc2c1C(=O)c1ccccc1C2=O,–,–,–,–,–,–
CN(CCCC1CCCC1)C(=O)CCc1nnc(-c2ccccc2)o1,–,–,–,–,–,–
Cn1c(NCCN2CCCC2)nc2cc(-c3cccc(C(F)(F)F)c3)sc2c1=O,–,·,·,·,·,·
C[C@H](c1ccccc1)N1C[C@@H](COCc2ccccc2)Oc2cc(N3CC[C@@H](N(C)C)C3)ccc2S1(=O)=O,–,·,·,·,·,·
CN(Cc1nccn1C)C(=O)c1ccc(OC2CCN(CCc3ccccc3)CC2)cc1,–,–,–,–,–,·
CCOc1cc(C(=S)N2CCCC2)ccc1OCc1ccccc1,–,–,–,–,9.2,·
COc1cc(NC(=S)NC(=O)c2cccs2)ccc1NC(=O)C(C)C,–,–,–,–,37,–
OCCCc1nc2n(n1)C(c1cccs1)C=C(c1ccc(Br)cc1)N2 (stereo unspecified),·,·,·,163,102,141
S=C(c1ccc(OCc2ccccc2)cc1)N1CCCC1,–,–,–,–,–,·
COc1ccc(/C=C2\SC(=S)N(CCCC(=O)Nc3ccccn3)C2=O)cc1OC,–,–,–,–,–,76
O=C(CSc1ccc2nnc(-c3ccccn3)n2n1)Nc1ccccc1C(F)(F)F,–,–,–,–,–,·
O=C(CCCN1C(=O)c2cccc3cccc(c23)C1=O)N1CCN(c2ccccc2O)CC1,–,–,–,–,–,–
O=C(NC1CCC(O)CC1)c1ccc(NS(=O)(=O)c2cccc([N+](=O)[O-])c2)cc1 (stereo unspecified),–,–,–,–,24,·
CCCCc1ccc(NC(=O)CSCc2cc(=O)[nH][nH]2)cc1,–,–,–,–,–,–
Nc1nc2ccccc2cc1C(=O)NCc1ccc(Cl)cc1Cl,–,·,·,·,·,·
CCCCC1=CC2=CC(=O)C(C)(OC(=O)C3CCCC3)C(=O)C2=CO1 (stereo unspecified),–,–,–,36,–,–
CCOC(=O)C(=O)/C(=C\N(C)C)c1onc(-c2ccccc2)c1C(=O)OC,–,–,–,–,–,132

# Screening results: PubChem BioAssay, several laboratories
